From the antibiotic and cytotoxicity screens of Wong et al. (2023) come the findings set out here.

The whole screen tested about 39,000 compounds, of which about 3,300 (8.5%) were called active. This excerpt belongs to a sample that is enriched for actives.

This test has as its system HepG2. The test can be described thus: cytotoxicity call (relative viability < 0.9). Conditions: 10 µM.
Turning to `O=C(N/N=C/[C@H](O)[C@@H](O)[C@H](O)[C@H](O)CO)c1ccccn1`, the cytotoxicity call was “inactive”.

Consider `C[C@@H]1CN([C@H](C)CO)C(=O)CCCn2nncc2CO[C@H]1CN(C)S(=O)(=O)c1cccc(C#N)c1`, for which the cytotoxicity call was “inactive”.

For `C[C@@H]1CCCCO[C@@H](CN(C)Cc2ccc3c(c2)OCO3)[C@H](C)CN([C@@H](C)CO)C(=O)c2cc(NC(=O)Nc3ccc(F)cc3)ccc2O1`, the cytotoxicity call was “inactive”.

As for `C[C@@H]1CN([C@H](C)CO)C(=O)Cc2cc(NS(=O)(=O)c3cn(C)cn3)ccc2O[C@@H]1CN(C)C(=O)NC1CCCCC1`, the cytotoxicity call is “inactive”.

Turning to `CC(C)C(=O)Oc1ccc(CO)cc1C(CCN(C(C)C)C(C)C)c1ccccc1.O=C(O)C=CC(=O)O` (stereo not given), the cytotoxicity call was “active”.

For the compound `Cc1ccc(S(=O)(=O)N(C)C[C@@H]2Oc3cc(C#Cc4ccccc4)ccc3S(=O)(=O)N([C@@H](C)CO)C[C@@H]2C)cc1`, the cytotoxicity call was “inactive”.

In the case of `COc1ccc(NC(=O)N(C)C[C@H]2Oc3c(NC(=O)Nc4cccc5ccccc45)cccc3C(=O)N([C@H](C)CO)C[C@@H]2C)cc1`, the cytotoxicity call was “inactive”.

With `COc1ccc(NC(=O)N(C)C[C@@H]2Oc3ncc(C#CCN(C)C)cc3C(=O)N([C@@H](C)CO)C[C@@H]2C)cc1`, the cytotoxicity call is “inactive”.

As to `C[C@@H]1CN([C@@H](C)CO)C(=O)Cc2cc(NC(=O)c3ccncc3)ccc2O[C@@H]1CN(C)S(=O)(=O)c1cccs1`, the cytotoxicity call was “active”.

For the compound `C[C@H]1CN([C@@H](C)CO)C(=O)c2cc(C#Cc3ccccc3)cnc2O[C@@H]1CN(C)C(=O)CCN1CCCCC1`, the cytotoxicity call was “active”.

Regarding `C[C@H](CO)N1C[C@H](C)[C@H](CN(C)C(=O)Nc2ccc(F)cc2)OCCCC[C@H](C)Oc2ccc(NC(=O)Nc3ccc(C(F)(F)F)cc3)cc2C1=O`, the cytotoxicity call is “inactive”.

On to `C[C@@H]1CCCCO[C@H](CN(C)Cc2ccc(C(F)(F)F)cc2)[C@H](C)CN([C@@H](C)CO)C(=O)c2cc(NC(=O)CCC(F)(F)F)ccc2O1`, for which the cytotoxicity call is “active”.

Turning to `C[C@@H]1CN([C@@H](C)CO)C(=O)c2cc(C#CCc3ccccc3)cnc2O[C@@H]1CN(C)CC1CCOCC1`, the cytotoxicity call is “inactive”.

Take `CNC(=O)c1cnc2n1CCN(Cc1nccn1C)C2`: the cytotoxicity call is “inactive”.

For `COc1ccc([C@@H]([C@H](Cc2ccccc2)OC(C)=O)N2C[C@@H](CC(=O)N(C)C)[C@H]3[C@@H]([C@@H]2Cc2ccccc2)N(C)O[C@@H]3c2ccccc2)cc1`, the cytotoxicity call is “active”.

`CCCN(C)C[C@H]1OCCCC[C@@H](C)Oc2ccc(NS(=O)(=O)c3ccc(Cl)cc3)cc2C(=O)N([C@@H](C)CO)C[C@H]1C`: the cytotoxicity call was “active”.

As to `COC(=O)c1ccc(O)cc1`, the cytotoxicity call was “inactive”.

On to `Cc1ccc(S(=O)(=O)Nc2ccc3c(c2)C(=O)N([C@@H](C)CO)C[C@@H](C)[C@@H](CN(C)Cc2ccc(C(F)(F)F)cc2)O3)cc1`, for which the cytotoxicity call is “inactive”.

Turning to `COc1ccc(NC(=O)Nc2ccc3c(c2)C(=O)N([C@@H](C)CO)C[C@@H](C)[C@@H](CN(C)S(=O)(=O)c2ccccc2)OCCCC[C@@H](C)O3)cc1`, the cytotoxicity call is “inactive”.
